This is a sample that favours compounds with a hit; in the whole collection about 6.7% have one here.
PINK1 modulator: PINK1 expression modulation. PINK1 immunofluorescence, high-content cytometry, 24 h. Potency, µM (highest dose often 76.6 µM), inactives show at the top dose activation (PINK1 increase), actives largely listed as activators. 410,000 compounds, 0.2% hits. AID 624263; active = well fitted activation curve with a large enough effect; inconclusive = small, poorly fitted or top-dose-only effect; cell line not stated here; also: % of control where 0% means no effect; nearly all actives have a fitted effect of over 65% in size
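Fluorescence from anti-PINK1 antibody, together with nuclear and cell stains, was scanned on a laser-scanning cytometer. Before staining, stable-line cells were incubated 24 hours with compounds at 5 concentrations; primary antibody 12 h at 10 degrees C.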
KB-3-1 tox: KB-3-1 parental cell cytotoxicity; 400,000 compounds, 1.4% hits; KB-3-1 viability, CellTiter-Glo ATP luminescence, 72 h; Potency, µM (series often up to 46.1 µM), hits mostly cytotoxic; also: % is scaled to controls: 0 for no effect and ±100 for the full control effect; nearly all actives have a fitted effect of over 60% in size
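Multi-concentration cytotoxicity screen in KB-3-1 cells grown in DMEM lacking phenol red with 10% FBS. After 72 h at 37 °C with compound, ATP-dependent luminescence was recorded.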
MCF10A rereplic: induces DNA re-replication in MCF 10a normal breast cells. MCF 10A DNA re-replication, Hoechst nuclear intensity, 48 h. Potency, µM (top dose mostly 46.1 µM), without a hit: top-dose activity, positive = re-replication, most hits filed as activators. 350,000 compounds, 2.9% hits; also: % of control where 0% means no effect; nearly all actives have a fitted effect of over 50% in size
SW480 rereplic: induces DNA re-replication in SW480 colon adenocarcinoma cells; SW480 DNA re-replication, Hoechst DNA content imaging, 48 h; 340,000 compounds, 1.8% hits; Potency, µM (titrated, usually from 46.1 µM), inactives show top-dose re-replication activation, most hits filed as activators; AID 624297; also: % of control where 0% means no effect; nearly all actives have a fitted effect of over 55% in size
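250 cells/well; 23 nL cpd via pin tool; 48 hr, 37 C, 5% CO2; Hoechst 40 min; imager read of total nuclear intensity, ex 405/em 500-530 nm.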
KB-V1 MDR tox: kills drug-selected multidrug resistant KB-V1 cells; KB-V1 MDR cells viability, CellTiter-Glo, 72 h; Potency, µM (top dose mostly 46.1 µM), actives largely listed as cytotoxic; 400,000 compounds, 3.4% hits; AID 1347076; also: % is scaled to controls: 0 for no effect and ±100 for the full control effect; nearly all actives have a fitted effect of over 60% in size
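qHTS viability screen in drug-selected KB-V1 MDR cells: 72 h compound treatment at 37 degrees C, ATP luminescence end point.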
The depositor's hits bear a star; i = inactive; u = inconclusive; x = no result given; [ ] = dose if it differs, or a comment. Unless noted, calls follow the shape of the dose curve; as a rule, active = well fitted curve in the direction sought with a large enough effect; inconclusive = small, poorly fitted or top-dose-only effect, or another doubt; inactive = no such curve, though single readings can be large; an effect the other way counts as inactive or inconclusive. Potency is read from the fitted curve at half-maximal effect.

SMILES	PINK1 modulator	KB-3-1 tox	MCF10A rereplic	SW480 rereplic	KB-V1 MDR tox
Cc1ccccc1OCCNc1ccc(C(F)(F)F)cc1[N+](=O)[O-]	3%	16µM*	17%	-11%	u
CCCCN(CCCC)S(=O)(=O)c1ccc(C(=O)Nc2nnc(CSC)o2)cc1	2%	u	10µM*	u	u
CCN(CC)c1nc(Nc2ccccc2)nc(Oc2ccc(C(=O)OC)cc2)n1	9%[38.3 µM]	u	u	21µM*	u
CC1(C)NC(=O)N(CC(=O)N2CCN(c3ccc([N+](=O)[O-])cc3)CC2)C1=O	2%	i	1%	-15%	i
O=C1c2cccc(OCc3ccc(F)cc3)c2CCN1Cc1ccccc1	24%	16µM*	u	-2%	u
CC(=O)c1ccc(OCC(=O)c2cc(C)n(-c3ccc4c(c3)OCO4)c2C)cc1	1%	u	6%	2%	8.2µM*
Cc1ccc(C(=O)NCc2ccc(Cl)cc2)cc1S(=O)(=O)N1CCCCC1	7%	u	1%	3%	18µM*
COC(OC)C1(CCc2ccccc2)NC(=O)NC1=O (configuration not stated)	1%	i	-20%	12%	i
Cc1ccc(S(=O)(=O)N2CCCN(C)CC2)cc1	4%	i	u	4%	i
Cc1cc(NC(=O)c2ccc(C)s2)n(-c2nc3ccccc3[nH]2)n1	2%	i	5%	1%	i
O=CC(=O)c1ccc(F)cc1	1%	i	x	x	i
C=CCn1c(SCc2ccccc2Cl)nnc1-c1sc2nc(C)cc(C)c2c1N	2%	i	10µM*	18µM*	i
Nc1nc(SCc2ccccc2)c2ncn(C3CCCO3)c2n1 (configuration not stated)	-1%	i	9%	-7%	i
N#Cc1nnn2c1nc(N)c1c(Cl)cccc12	-1%	1.3µM*	x	x	0.58µM*
O=C1C(=Cc2cn(-c3ccccc3)nc2-c2ccc(OCc3ccccc3F)cc2)SC(=S)N1CCS(=O)(=O)O	0%	i	x	x	i
O=C(C(=O)c1cc(Br)ccc1O)c1cc(Br)ccc1O	u	23µM*	2.6µM*	u	u
CC(C)CCNC(=O)c1c[nH]c2ccc(S(=O)(=O)Nc3cccc(C(F)(F)F)c3)cc2c1=O	1%	x	x	x	x
Cc1cccc(N2CCN(C(=O)c3csc4ccccc34)CC2C)c1 (configuration not stated)	0%	u	u	x	15µM*
Nc1nc2cc3ccccc3cc2[nH]c1=O	-2%	6.5µM*	5%	6%	3.7µM*
Cc1cc(C)cc(N(C(=O)c2nsc(Cl)c2Cl)C(C(=O)NC2CCCC2)c2ccc(O)cc2)c1 (configuration not stated)	u	i	u	u	18µM*
CN(C1CCCCC1)S(=O)(=O)c1ccc2c(c1)c(=O)c(C(=O)NCCc1ccc(Cl)cc1)cn2C	3%	u	x	x	i
O=S(Cc1ccc(Br)cc1)Cc1nnc(SCc2c(F)cccc2Cl)n1-c1ccccc1 (configuration not stated)	17%	u	u	10%	2.3µM*
O=[N+]([O-])c1cc2no[n+]([O-])c2cc1N1CCCCC1	-6%	u	3.3µM*	6.5µM*	i
O=C(Nc1ccc(Cl)c(Cl)c1)Nc1ccc(N2CCCC2)c(S(=O)(=O)Nc2ccccc2Cl)c1	u	5.2µM*	u	u	23µM*
NC(=O)C1CCCN(Cc2ccc3c(c2)CN(Cc2cn[nH]c2-c2ccc(F)cc2)CCO3)C1 (configuration not stated)	-1%	x	x	x	x
SMILES	PINK1 modulator	KB-3-1 tox	MCF10A rereplic	SW480 rereplic	KB-V1 MDR tox
Cc1nc2ccccc2c2oc(C(=O)NCc3ccccn3)cc12	3%[38.3 µM]	i	14%	-4%	2.6µM*
COCCCNC(=O)C(=O)Nc1ccc2c(c1)N(S(=O)(=O)c1cccs1)CCC2	3%	1.2µM*	1.3µM*	1µM*	1µM*
CCCCn1c(SCc2cccc([N+](=O)[O-])c2)nc2ccsc2c1=O	0%	i	16µM*	-8%	2.3µM*
COc1ccc(/C=N/NC(=O)c2ccn[nH]2)cc1COc1ccc(F)cc1	3%	u	112%	11%[9.22 µM]	u
Cc1cc(C)c(S(C)(=O)=O)c(=O)[nH]1	-2%	i	4%	-8%	i
COc1cc2c(cc1NC(=O)COc1ccccc1OC)oc1ccccc12	14µM*	i	9%	-11%	i
O=S(=O)([N-]c1nc2ccccc2nc1-n1cc[n+](Cc2ccccc2)c1)c1ccc(Br)cc1	3%	i	18µM*	18µM*	i
CCOC(=O)c1cc(-c2ccc(C)cc2)n(CCC(=O)Nc2ccc(C(C)C)cc2)c1C	2%	18µM*	x	x	u
COc1ccccc1N(CC(=O)N1CCC(C)CC1)S(=O)(=O)c1ccc(C)cc1	0%	i	x	x	i
C=CC[C@H](CC(=O)N(CCO)Cc1ccccc1)C(=O)N[C@H](C)COC(=O)[C@@H](CC=C)CC(=O)OC(C)(C)C	1%	i	-15%	-8%	i
Cc1nc(C)c(C(=O)NCc2ccccc2Cl)o1	3%[38.3 µM]	u	1%	-3%	21µM*
CS(=O)(=O)N(CC(=O)NC1CCCC1)Cc1ccc(Cl)cc1	-3%[38.3 µM]	i	2%	-4%	15µM*
C=CCNC(=S)N/N=C/c1ccc(C)cc1C	1%	u	u	0%	u
CCCC(=O)Nc1nn(CCC)c2nc3ccccc3cc12	1%	i	2%	4%	u
CC(C)c1ccc(NC(=O)c2cnc3sc(N4CCOCC4)nn3c2=O)cc1	2%	x	x	x	x
CSc1nc(C)c2c(n1)N(c1ccc(C(C)C)cc1)CC2	u	i	8%	14%	8.2µM*
Cc1ccc(N=C2NC(=O)/C(=C\c3cccs3)S2)cc1C	3%	i	u	u	i
COc1ccc(N2CCN(CCCn3c(=S)[nH]c4ncccc4c3=O)CC2)cc1	5%	6.5µM*	7%	1%	i
CS(=O)(=O)c1ccc(S(=O)CC(=O)Oc2ccc(Cl)cc2)c([N+](=O)[O-])c1 (configuration not stated)	-4%	21µM*	4.6µM*	6.5µM*	u
COc1ccc(C(CNC(=O)c2cc3c(s2)CCC(C)C3)N2CCOCC2)cc1 (configuration not stated)	-2%	i	u	5%	i

Source: PubChem BioAssay
